An excerpt weighted towards active compounds, which were near 2.5% of everything screened.
ATG4B inh: ATG4B (human) cysteine protease inhibition | actives 0.51% (n = 340,000) | ATG4B cleavage of LC3-PLA2, NBD-HPC fluorescence, 1 h | inhibition, % at 8.33 µM; in the data active = inhibition above about 40%
Target sequence (Q9Y4P1 whole entry, looked up): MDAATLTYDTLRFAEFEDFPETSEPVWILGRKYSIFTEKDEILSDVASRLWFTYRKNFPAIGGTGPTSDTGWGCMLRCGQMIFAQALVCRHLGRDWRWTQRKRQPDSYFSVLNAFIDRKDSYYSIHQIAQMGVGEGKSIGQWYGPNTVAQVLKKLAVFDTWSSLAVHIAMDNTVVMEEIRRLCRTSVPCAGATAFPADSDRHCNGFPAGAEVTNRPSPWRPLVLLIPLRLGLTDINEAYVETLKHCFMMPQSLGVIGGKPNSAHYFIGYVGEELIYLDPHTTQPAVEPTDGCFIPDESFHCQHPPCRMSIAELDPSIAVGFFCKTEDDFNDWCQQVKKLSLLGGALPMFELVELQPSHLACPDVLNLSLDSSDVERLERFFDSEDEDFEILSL
Efflux pump inh: antifungal efflux pump inhibition, Nile Red retention; inhibition, % at 10 µM; actives 0.44% (n = 330,000); S. cerevisiae Candida pump triplex; AID 485275;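 active = plate passing quality check with inhibition over a set limit, or well fluorescence over plate mean plus 4 SD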;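 also: Nile Red retained in pooled yeast measured as flow cytometry median fluorescence; 0% = buffer negative control and 100% = Enniatin B positive control; higher means more Nile Red kept so more efflux inhibition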
AI-2 QS modul: modulators of Vibrio harveyi AI-2 quorum sensing system | activity change, % at 7.5 µM | actives 0.4% (n = 300,000) | Vibrio harveyi JMH597 AI-2 luminescence/OD600 ratio, 9 h; active compounds read low; strain lacks LuxN and CqsS sensors; 0 = neutral-control median; in the data active = activity change below about -75%, passing the limit was not always enough;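 also: luminescence divided by OD600 gain over 9 h not by final OD600 alone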
Mot1-301 SUMO: inhibitors of SUMOylation pathway: yeast Mot1-301 growth rescue. AID 2716. growth rescue, % at 18.8 µM. S. cerevisiae Mot1-301 growth rescue, ATP luminescence, 38.5C; percent above DMSO median, 100 means doubled. actives 1% (n = 320,000);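 active = every valid replicate shows activation above 250% relative to neutral control wells; inactive = the rest, any valid replicate at or below 250%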;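 also: OY570 slx delta 5 strain wells were the positive control but not used for scaling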
V-ATPase pH: yeast V-ATPase proton transport regulation by pHLuorin; actives 0.37% (n = 350,000); AID 504577; response, % at 10 µM; S. cerevisiae, pHLuorin cytosolic pH fluorescence; in the data active = response mostly above about 7.3%, no sharp cut-off; inactive = mostly below about 5.4%; also: actives read high
Cmpd fluor yeast: flagged as fluorescent in efflux inhibitor counter-screen | shares compounds with Efflux pump inh | S. cerevisiae AD/pABC3, compound fluorescence, flow cytometry | fluorescence ratio to DMSO, % at 10 µM | actives 4% (n = 1,700);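 active = fluorescence ratio to DMSO above its plate's cutoff, the plate mean ratio plus 5 SD, cut at about 210% in these data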;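 also: unstained yeast with no Nile Red so the signal is compound autofluorescence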
CaMdr1 efflux inh: blocks the Candida albicans Mdr1 efflux pump in yeast; inhibition, % at 10 µM; shares compounds with Efflux pump inh; AID 588518; S. cerevisiae AD/CaMDR1, Nile Red efflux, flow cytometry; actives 1% (n = 1,700); in the data active = inhibition above about 26%;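 also: 0% = DMSO vehicle and 100% = reference inhibitor; higher means more Nile Red retained so more efflux inhibition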
Cdr2 pump inh: Candida Cdr2 efflux pump inhibition. shares compounds with Efflux pump inh. S. cerevisiae AD/CaCDR2, Nile Red retention, flow cytometry. Nile Red retention ratio vs DMSO, % at 10 µM. actives 4% (n = 1,700); in the data active = Nile Red retention ratio vs DMSO above about 190%;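 also: higher ratio means more blocking of Cdr2 efflux of the dye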
CaCdr1 efflux inh: Candida Cdr1 efflux pump inhibition; shares compounds with Efflux pump inh; S. cerevisiae AD/CaCDR1, Nile Red efflux, flow cytometry; inhibition, % at 10 µM; actives 1% (n = 1,700);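 active = inhibition above the screen-wide mean plus twice its standard deviation, cut at about 32% in these data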
* marks the source's active call; other numbers are inactive results; ? = inconclusive; / = no result given.

SMILES	ATG4B inh	Efflux pump inh	AI-2 QS modul	Mot1-301 SUMO	V-ATPase pH	Cmpd fluor yeast	CaMdr1 efflux inh	Cdr2 pump inh	CaCdr1 efflux inh
COc1ccccc1-c1sc2ccccc2c1-c1ccc(OCCN2CCCCC2)cc1	-2	40*	/	/	1	113	0	96	0
CC(C)n1cc(/C=N/Nc2ccc(C(=O)O)cc2)c2ccccc21	-8	0	12	1	-1	/	/	/	/
COc1ccccc1NC(C)C(=O)Nc1ccc(C(C)=O)cc1 (configuration not stated)	-6	0	2	7	-1	/	/	/	/
Cc1ccc(C)c(NC(=O)CCC(=O)N/N=C/c2cc([N+](=O)[O-])ccc2O)c1	-4	1.4*	404	5	-3	103	0	97	0
CCOc1ncccc1C(=O)OCc1ccc(C(=O)OC)cc1	1	1.4*	31	-19	0	118	0	123	0
C=CCn1c(=O)[nH]c2nc3cc(N=CN(C)C)c(C)cc3nc2c1=O	-6	1.7*	33	-5	0	147	0	87	0
Cc1cc2ccccc2n1CCNC(=O)c1ccc(Br)o1	-4	1.3*	-5	1	0	100	0	94	0
CNc1nc2[nH]c(=O)c3c(c2s1)OC(N)=C(C#N)C3c1ccccc1 (configuration not stated)	-10	9.7*	2	3	0	117	0	96	0
COC(=O)c1ccc(CSc2nnc3c(n2)[nH]c2ccccc23)cc1	13	0.5*	25	38	0	124	0	148	0
COc1cc(N2CCCC2)c(OC)cc1/C=C1/NC(=S)NC1=O	2	0.5*	42	-18	-3	289*	0	120	0
Cc1cc(/C=C(\C#N)C(=O)NCCc2c[nH]c3ccccc23)c(C)n1C	6	0	21	6	1	/	/	/	/
Oc1ccc(Br)cc1C=Nc1ccc2c3c(cccc13)CC2	7	3.1*	14	-26	-1	102	0	116	0
COC(=O)c1cc(OC)c(OC)cc1NC(=O)c1cc(-c2ccccc2)nc2ccccc12	-7	0	4	-3	2	100	0	102	0
C/C(=N\Nc1ccc(C(=O)O)cc1)c1ccc(-n2ccnc2)cc1	-14	0	23	0	0	/	/	/	/
COc1ccc(Cn2c(-c3ccccc3)nc3c(c(=O)c4ccccc4n3C)c2=O)cc1	7	1.1*	20	-11	-1	110	0	119	0
CSc1ccccc1OC1CCN(Cc2ccccc2)CC1	7	5.8*	11	-29	-3	102	0	101	0
Cc1cc(C(=O)N/N=C/c2cccc([N+](=O)[O-])c2)c2ccccc2n1	-7	8.3*	10	292	-5	845*	60*	114	2
COc1cccc(-c2sc3ccccc3c2-c2ccc(OCCN3CCCCC3)cc2)c1	-2	0	/	162	6	/	/	/	/
COc1ccc(N=C2C(=O)N3c4c(cccc42)C(C)=CC3(C)C)cc1	-4	-1	0	-3	-2	/	/	/	/
Cc1cccc2nc(-c3ccco3)c(Nc3ccccc3)n12	6	0	8	11	3	/	/	/	/
CC1CN(C2CCN(S(=O)(=O)c3ccccc3)CC2)CC(C)O1 (configuration not stated)	2	0	5	4	9	/	/	/	/
O=c1[nH][nH]c(-c2ccccc2O)c1C(C[N+](=O)[O-])c1ccccc1 (configuration not stated)	-7	5.5*	?	25	-2	108	0	104	0
COc1ccc(C(CNC(=O)c2oc3c(Cl)cccc3c2C)N2CCCC2)cc1 (configuration not stated)	2	0	3	41	-1	/	/	/	/
NS(=O)(=O)c1cc2c(cc1Cl)NC(Cc1ccccc1)NS2(=O)=O (configuration not stated)	-5	0	32	200	-2	/	/	/	/
O=C(/C=C/c1cccc([N+](=O)[O-])c1)c1cccs1	-9	0	10	0	3	/	/	/	/
SMILES	ATG4B inh	Efflux pump inh	AI-2 QS modul	Mot1-301 SUMO	V-ATPase pH	Cmpd fluor yeast	CaMdr1 efflux inh	Cdr2 pump inh	CaCdr1 efflux inh
Cc1cc(NCCCn2ccnc2)n2nc(-c3ccc(Cl)cc3)cc2n1	-15	0	1	21	-3	/	/	/	/
Cc1cc(SCC(=O)NC2CCCC2)nc2ccccc12	-10	1	19	267	6	/	/	/	/
COc1ccc2c(c1)OC[C@H]1[C@H]2N2C(=O)c3ccc(C)cc3NC(=O)[C@@]2(C)[C@H]1c1ccccc1	38	34*	/	356*	1	104	0	106	0
CC(=O)c1ccc(N2CCN(C(=O)c3cc(S(=O)(=O)N4CCOCC4)ccc3C)CC2)cc1	11	0	/	24	-1	/	/	/	/
Cc1cc(NC(=O)CCC(=O)N(Cc2cccs2)C(C(=O)NC2CCCC2)c2ccccc2)no1 (configuration not stated)	-2	0	16	38	-4	82	0	95	0
Cc1cc(C)c(NC(=O)Cn2c(=O)n(Cc3ccco3)c(=O)c3ccccc32)c(C)c1	1	1.1*	29	-4	-2	100	0	97	0
CCCCN(C)C1=CC2=CC(=C(C#N)C#N)CCC2CC1 (configuration not stated)	-75	5.5*	17	-5	291*	231	1	282*	1
O=C(Nc1cccc(NC(=S)NC(=O)c2cccs2)c1)c1ccccc1	10	8.0*	4	-8	-2	91	0	100	0
COc1ccc(OC)c(C(C)NC=O)c1 (configuration not stated)	-5	0	16	81	-2	/	/	/	/
Cc1nn(CC2CC2)c(=O)n1-c1ccc(C(C)C)cc1	-7	0	9	2	-2	/	/	/	/
COc1cc(OC)c(-c2noc(C(=O)OC(C)(C)C)c2C(=O)OC(C)(C)C)c(OC)c1	1	1.2*	-6	-8	-2	97	0	93	0
O=C1/C(=C/c2ccc(O)c(O)c2)Oc2cc(O)ccc21	-4	2.4*	/	0	0	103	0	153	0
Cc1oc(S(=O)(=O)N(C)C)cc1C(=O)Nc1ccc(Cl)cc1	-3	0	26	-5	0	/	/	/	/
O=C(COC(=O)c1cc(Cl)cc(Cl)c1)NCCN1C(=O)CSC1=O	-8	0	34	32	4	105	0	100	0
O=C(C1CCCO1)N1CCN(C(=S)Nc2ccc(F)cc2)CC1 (configuration not stated)	0	2.5*	2	/	-3	107	0	108	0
